Assay results taken from ChEMBL document CHEMBL1961873, “Compounds: GSK PKIS; Assays: Nanosyn kinase panel” (2012).

Legend:
[1] = system: Epidermal growth factor receptor (Homo sapiens), P00533 [T790M]; conditions: at 1 µM
[2] = system: Epidermal growth factor receptor (Homo sapiens), P00533 [L858R,T790M]; conditions: at 0.1 µM
[3] = system: Epidermal growth factor receptor (Homo sapiens), P00533 [L858R,T790M]; conditions: at 1 µM
[4] = target: Ephrin type-A receptor 2 (Homo sapiens) (UniProt P29317); conditions: at 0.1 µM
Chain of Ephrin type-A receptor 2 (Homo sapiens) (P29317 whole entry): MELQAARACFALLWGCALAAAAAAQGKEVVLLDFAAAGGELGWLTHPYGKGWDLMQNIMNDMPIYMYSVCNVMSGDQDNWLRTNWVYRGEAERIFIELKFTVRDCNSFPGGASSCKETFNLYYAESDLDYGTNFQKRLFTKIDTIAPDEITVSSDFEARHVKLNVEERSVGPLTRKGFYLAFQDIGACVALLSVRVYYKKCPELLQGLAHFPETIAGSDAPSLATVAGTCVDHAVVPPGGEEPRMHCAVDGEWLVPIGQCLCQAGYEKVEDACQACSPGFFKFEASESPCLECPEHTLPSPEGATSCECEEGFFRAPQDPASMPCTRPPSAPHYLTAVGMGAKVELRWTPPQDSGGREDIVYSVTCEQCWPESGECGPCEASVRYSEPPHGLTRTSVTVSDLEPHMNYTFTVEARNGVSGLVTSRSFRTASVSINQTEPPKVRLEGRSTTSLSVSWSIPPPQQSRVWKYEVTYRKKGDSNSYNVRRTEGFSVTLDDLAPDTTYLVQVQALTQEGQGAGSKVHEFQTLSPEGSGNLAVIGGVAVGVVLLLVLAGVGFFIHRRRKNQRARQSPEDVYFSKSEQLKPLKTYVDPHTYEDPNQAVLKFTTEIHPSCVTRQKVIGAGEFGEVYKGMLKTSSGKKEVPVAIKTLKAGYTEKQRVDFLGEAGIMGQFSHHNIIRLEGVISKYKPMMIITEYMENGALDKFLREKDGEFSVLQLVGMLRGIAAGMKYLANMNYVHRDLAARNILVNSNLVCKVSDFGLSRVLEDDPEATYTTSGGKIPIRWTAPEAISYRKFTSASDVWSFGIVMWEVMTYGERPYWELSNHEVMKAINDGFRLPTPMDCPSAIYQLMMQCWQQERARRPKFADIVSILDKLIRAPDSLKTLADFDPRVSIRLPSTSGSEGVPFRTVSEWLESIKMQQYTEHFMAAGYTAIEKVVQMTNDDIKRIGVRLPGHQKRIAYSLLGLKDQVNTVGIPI

[5] = target: Ephrin type-A receptor 2 (Homo sapiens) (UniProt P29317); conditions: at 1 µM
[6] = target: T1, Ephrin type-A receptor 3 (Homo sapiens) (UniProt P29320); conditions: at 0.1 µM
T1 sequence (whole entry): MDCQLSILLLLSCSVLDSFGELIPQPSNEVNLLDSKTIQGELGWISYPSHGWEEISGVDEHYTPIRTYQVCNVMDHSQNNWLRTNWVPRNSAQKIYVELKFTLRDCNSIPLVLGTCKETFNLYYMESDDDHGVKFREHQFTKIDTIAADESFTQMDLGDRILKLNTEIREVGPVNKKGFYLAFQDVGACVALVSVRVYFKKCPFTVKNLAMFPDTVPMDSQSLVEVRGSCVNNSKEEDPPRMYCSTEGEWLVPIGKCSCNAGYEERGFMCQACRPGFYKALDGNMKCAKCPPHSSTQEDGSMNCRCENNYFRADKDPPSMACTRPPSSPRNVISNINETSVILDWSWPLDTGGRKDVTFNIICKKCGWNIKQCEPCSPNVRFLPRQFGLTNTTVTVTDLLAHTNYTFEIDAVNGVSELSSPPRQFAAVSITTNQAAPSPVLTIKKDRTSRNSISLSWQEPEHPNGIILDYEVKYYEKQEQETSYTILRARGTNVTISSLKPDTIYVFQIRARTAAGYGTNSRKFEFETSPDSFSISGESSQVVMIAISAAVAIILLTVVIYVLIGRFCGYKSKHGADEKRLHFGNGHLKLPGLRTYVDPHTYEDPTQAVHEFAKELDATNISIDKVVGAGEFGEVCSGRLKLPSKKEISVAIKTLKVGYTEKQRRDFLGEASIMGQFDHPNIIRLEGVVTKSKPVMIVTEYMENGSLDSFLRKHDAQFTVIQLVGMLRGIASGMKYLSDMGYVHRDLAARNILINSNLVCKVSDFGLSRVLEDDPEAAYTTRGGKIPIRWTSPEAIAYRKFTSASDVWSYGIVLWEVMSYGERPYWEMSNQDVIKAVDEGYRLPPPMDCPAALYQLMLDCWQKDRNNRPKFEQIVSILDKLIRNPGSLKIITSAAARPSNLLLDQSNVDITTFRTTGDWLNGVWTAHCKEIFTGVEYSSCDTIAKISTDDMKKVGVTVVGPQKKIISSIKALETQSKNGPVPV

[7] = target: T1, Ephrin type-A receptor 3 (Homo sapiens); conditions: at 1 µM
[8] = target: Ephrin type-A receptor 4 (Homo sapiens) (UniProt P54764); conditions: at 0.1 µM
Chain of Ephrin type-A receptor 4 (Homo sapiens) (P54764 whole entry): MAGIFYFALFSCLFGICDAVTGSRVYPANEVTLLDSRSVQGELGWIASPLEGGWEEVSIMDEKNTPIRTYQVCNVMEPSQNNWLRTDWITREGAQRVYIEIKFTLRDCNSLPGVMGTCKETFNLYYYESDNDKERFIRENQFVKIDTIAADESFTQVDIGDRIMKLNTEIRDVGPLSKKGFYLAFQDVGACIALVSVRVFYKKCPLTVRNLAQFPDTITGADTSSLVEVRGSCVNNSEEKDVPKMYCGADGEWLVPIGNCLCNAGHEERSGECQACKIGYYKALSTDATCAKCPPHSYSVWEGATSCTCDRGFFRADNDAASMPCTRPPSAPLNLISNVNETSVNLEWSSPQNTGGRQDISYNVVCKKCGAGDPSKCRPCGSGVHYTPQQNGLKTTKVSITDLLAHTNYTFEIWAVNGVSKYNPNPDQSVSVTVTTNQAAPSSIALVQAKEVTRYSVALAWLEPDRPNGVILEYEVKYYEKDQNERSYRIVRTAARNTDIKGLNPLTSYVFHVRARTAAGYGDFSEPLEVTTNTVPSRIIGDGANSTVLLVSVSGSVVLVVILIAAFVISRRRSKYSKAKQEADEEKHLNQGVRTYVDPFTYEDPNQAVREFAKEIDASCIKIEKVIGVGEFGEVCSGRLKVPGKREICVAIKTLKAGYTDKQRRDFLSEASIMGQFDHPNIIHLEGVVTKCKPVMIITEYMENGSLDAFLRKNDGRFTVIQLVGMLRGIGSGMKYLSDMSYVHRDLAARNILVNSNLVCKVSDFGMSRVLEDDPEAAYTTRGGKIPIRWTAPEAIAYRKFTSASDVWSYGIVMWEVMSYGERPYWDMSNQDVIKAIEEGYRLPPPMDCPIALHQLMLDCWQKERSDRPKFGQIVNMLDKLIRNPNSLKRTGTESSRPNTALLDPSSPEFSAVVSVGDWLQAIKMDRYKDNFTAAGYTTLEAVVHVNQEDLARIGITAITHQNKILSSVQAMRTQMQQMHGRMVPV

[9] = target: Ephrin type-A receptor 4 (Homo sapiens) (UniProt P54764); conditions: at 1 µM
[10] = target: T2, Ephrin type-B receptor 2 (Homo sapiens) (UniProt P29323); conditions: at 0.1 µM;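 note: reported as mean inhibition of EPHB2, from the GSK PKIS dataset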
T2 sequence (whole entry): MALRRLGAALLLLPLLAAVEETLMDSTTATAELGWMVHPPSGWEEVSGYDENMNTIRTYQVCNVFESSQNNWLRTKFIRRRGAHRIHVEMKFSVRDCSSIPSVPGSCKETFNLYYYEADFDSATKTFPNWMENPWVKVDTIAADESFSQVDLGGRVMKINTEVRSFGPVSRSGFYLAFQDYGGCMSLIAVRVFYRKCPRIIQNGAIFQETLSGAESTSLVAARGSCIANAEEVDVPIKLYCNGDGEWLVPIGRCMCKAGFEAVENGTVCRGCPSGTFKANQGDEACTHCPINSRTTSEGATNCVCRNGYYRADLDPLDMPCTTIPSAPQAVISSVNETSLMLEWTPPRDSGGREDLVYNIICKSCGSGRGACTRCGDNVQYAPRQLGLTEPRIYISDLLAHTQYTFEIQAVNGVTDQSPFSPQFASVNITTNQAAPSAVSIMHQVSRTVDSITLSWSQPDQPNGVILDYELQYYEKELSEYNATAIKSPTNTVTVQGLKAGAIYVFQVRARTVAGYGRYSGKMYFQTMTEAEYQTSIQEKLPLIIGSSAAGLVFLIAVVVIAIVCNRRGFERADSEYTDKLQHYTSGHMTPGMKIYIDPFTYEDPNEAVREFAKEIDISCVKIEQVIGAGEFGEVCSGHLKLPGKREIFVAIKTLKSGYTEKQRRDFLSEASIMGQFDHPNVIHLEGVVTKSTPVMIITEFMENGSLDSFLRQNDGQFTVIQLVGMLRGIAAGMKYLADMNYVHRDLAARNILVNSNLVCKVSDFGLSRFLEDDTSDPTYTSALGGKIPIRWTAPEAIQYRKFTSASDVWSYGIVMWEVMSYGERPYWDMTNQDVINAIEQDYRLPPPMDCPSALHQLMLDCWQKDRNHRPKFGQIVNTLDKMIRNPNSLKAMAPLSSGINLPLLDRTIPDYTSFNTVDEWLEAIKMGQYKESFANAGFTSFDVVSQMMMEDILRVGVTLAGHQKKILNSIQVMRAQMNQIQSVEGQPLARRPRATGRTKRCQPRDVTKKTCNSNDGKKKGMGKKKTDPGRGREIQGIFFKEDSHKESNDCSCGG

Chain of Epidermal growth factor receptor (Homo sapiens), P00533 [L858R,T790M] (P00533 whole entry T790M/L858R, looked up): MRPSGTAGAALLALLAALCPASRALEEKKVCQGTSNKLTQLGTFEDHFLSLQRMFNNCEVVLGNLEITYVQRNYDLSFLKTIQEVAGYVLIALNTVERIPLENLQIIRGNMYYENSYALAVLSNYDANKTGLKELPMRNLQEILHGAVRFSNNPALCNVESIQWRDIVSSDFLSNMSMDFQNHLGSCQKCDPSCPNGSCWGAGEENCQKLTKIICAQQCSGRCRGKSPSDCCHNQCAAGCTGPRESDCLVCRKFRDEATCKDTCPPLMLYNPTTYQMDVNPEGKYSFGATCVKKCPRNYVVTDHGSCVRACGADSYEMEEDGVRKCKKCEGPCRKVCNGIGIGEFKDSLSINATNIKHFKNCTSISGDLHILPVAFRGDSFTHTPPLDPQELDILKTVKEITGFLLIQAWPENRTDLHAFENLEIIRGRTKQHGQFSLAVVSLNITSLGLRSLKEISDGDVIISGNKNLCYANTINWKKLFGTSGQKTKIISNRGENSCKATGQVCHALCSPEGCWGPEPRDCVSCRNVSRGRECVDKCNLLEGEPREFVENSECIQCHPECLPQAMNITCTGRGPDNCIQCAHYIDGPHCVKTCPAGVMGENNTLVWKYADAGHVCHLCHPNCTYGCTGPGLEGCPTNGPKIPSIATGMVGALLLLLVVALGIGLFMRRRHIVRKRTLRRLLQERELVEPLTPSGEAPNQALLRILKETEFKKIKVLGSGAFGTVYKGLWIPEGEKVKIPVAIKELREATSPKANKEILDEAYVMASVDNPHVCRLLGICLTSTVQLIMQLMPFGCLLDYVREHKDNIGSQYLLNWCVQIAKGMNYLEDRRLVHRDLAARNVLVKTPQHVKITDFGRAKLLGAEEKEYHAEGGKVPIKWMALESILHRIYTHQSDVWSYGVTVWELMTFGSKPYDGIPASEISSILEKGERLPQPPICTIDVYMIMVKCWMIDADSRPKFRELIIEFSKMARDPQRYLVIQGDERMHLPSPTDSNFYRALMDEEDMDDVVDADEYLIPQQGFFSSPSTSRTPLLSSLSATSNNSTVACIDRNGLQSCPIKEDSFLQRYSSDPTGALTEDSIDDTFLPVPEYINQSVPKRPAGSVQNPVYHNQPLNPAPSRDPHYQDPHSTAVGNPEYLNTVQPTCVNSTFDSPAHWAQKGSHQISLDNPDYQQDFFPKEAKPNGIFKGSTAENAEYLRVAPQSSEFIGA
Chain of Epidermal growth factor receptor (Homo sapiens), P00533 [T790M] (P00533 whole entry T790M): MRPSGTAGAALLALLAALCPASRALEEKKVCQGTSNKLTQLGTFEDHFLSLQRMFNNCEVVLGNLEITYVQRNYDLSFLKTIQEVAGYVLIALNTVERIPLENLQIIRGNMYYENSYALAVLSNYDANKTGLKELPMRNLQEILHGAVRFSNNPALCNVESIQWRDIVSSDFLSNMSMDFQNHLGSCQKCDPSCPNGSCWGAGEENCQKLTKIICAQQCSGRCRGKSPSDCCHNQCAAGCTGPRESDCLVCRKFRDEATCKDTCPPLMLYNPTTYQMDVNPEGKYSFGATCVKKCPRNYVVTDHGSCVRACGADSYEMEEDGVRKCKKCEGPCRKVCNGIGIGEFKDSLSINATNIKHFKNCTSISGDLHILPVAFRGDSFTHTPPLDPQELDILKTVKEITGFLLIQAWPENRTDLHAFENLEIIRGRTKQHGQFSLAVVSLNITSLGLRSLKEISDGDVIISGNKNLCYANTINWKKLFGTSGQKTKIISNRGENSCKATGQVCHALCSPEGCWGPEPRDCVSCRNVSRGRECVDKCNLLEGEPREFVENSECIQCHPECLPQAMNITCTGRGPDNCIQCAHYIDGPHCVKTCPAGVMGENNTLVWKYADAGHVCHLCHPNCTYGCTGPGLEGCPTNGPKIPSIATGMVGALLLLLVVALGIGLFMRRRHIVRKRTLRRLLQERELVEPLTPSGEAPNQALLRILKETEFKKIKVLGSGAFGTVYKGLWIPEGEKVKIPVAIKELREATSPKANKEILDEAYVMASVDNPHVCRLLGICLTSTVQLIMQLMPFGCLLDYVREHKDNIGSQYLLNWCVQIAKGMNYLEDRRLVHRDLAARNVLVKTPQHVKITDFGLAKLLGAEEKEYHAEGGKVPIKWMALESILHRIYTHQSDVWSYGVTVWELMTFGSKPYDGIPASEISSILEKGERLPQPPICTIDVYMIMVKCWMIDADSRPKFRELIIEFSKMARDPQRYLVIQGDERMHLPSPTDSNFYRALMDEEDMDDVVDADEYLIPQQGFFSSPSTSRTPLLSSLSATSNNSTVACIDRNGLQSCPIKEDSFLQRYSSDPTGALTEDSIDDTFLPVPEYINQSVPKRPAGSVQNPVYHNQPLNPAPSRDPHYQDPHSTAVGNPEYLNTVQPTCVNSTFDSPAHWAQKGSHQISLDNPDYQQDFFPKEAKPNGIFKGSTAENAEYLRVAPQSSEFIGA

Row | SMILES | inhibition [1] | inhibition [2] | inhibition [3] | inhibition [4] | inhibition [5] | inhibition [6] | inhibition [7] | inhibition [8] | inhibition [9] | inhibition [10]
1 | Nc1ncnc2occ(-c3ccc(NC(=O)Nc4cccc(C(F)(F)F)c4)cc3)c12 | 4.59% | 0.78% | 5.43% | 17.2% | 85% | 18.4% | 50.6% | 46.8% | 78.3% | 74.1%
2 | O=C1NC(=O)C(c2cccc(Cl)c2)=C1Nc1ccc(O)c(Cl)c1 | -0.85% | 0.92% | 0.61% | 0.74% | 1.32% | 0.53% | -2.04% | 1.17% | -8.81% | -3.19%
3 | Cc1ccc(C(=O)NC2CCCCC2)cc1-c1ccc(C(=O)NCC2CC2)cc1 | -2.05% | -0.59% | -0.67% | 2.02% | 1.67% | 5.5% | 5.14% | 8.35% | 3.57% | 6.79%
4 | c1cnn2ncc(-c3ccnc(Nc4ccc5c(c4)OCCO5)n3)c2c1 | 2.42% | 2.19% | 7.05% | 2.91% | 5.71% | 7.54% | 5.48% | 12% | 28.2% | 12.1%
5 | [O-][S+]1CCN(Cc2ccc(-c3ccc4ncnc(Nc5ccc(OCc6ccccc6)c(F)c5)c4c3)o2)CC1 | 10.7% | 3.03% | 0.99% | 0.8% | -0.21% | 4.64% | 4.32% | 4.58% | -1.51% | 4.14%
6 | COc1cc2ncn(-c3cc(OCc4ccccc4C(F)(F)F)c(C(N)=O)s3)c2cc1OC | 1.9% | 3.32% | 4.7% | -0.41% | 3.23% | -0.35% | 7.13% | 11.3% | 23.3% | 14.9%
7 | CNC(=O)c1cncc(/C=C/c2c(Cl)cccc2Cl)c1 | 0.83% | 0.18% | 3.2% | 0.35% | 17.3% | -0.5% | 5.3% | 7.99% | 43.6% | 10.3%
8 | COc1cc2ncn(-c3cc(O[C@@H](C)c4ccccc4Cl)c(C(N)=O)s3)c2cc1OC | 2.06% | 1.8% | 5.2% | 1.55% | 1.17% | 1.7% | 6.21% | 6.22% | 14.2% | 7.76%
9 | CCCN1CCC(Oc2cc(Nc3nc(Nc4cccc(F)c4C(N)=O)c4cc[nH]c4n3)c(OC)cc2Cl)CC1 | -0.49% | -2.63% | 2.79% | -1.48% | 0.75% | -0.71% | 2.51% | 3.96% | 9.42% | 5.31%
10 | NS(=O)(=O)c1ccc(N/N=C2\C(=O)Nc3ccc(C(=O)NCCc4c[nH]cn4)cc32)cc1 | 1.79% | 3.11% | 5.71% | 1.93% | 1.88% | 7.18% | 8.06% | 10.7% | 16.3% | 11.4%
11 | COc1cc2ncn(-c3cc(OCc4ccccc4Cl)c(C(N)=O)s3)c2cc1OC | 0.02% | -1.12% | 1.19% | -2.86% | -1.31% | -1.62% | 0.98% | 0.5% | 7.32% | 2%
12 | COC(=O)Nc1nc2cc(Oc3cccc(NC(=O)Nc4cc(C(F)(F)F)ccc4F)c3)ccc2[nH]1 | -1.93% | -3.25% | 3.44% | -2.35% | 3.83% | 0.48% | 2.56% | 1.63% | 14.2% | -0.54%
13 | O=C(Nc1n[nH]c2nc(-c3ccco3)c(Br)cc12)C1CC1 | -0.71% | 5.44% | 0.25% | 1.53% | 1.29% | 6.55% | 4.24% | 7.41% | 2.95% | 7.31%
14 | CCc1cccc(NC(=O)Nc2ccc(Oc3ccc4nc(NC(=O)OC)[nH]c4c3)cc2)c1 | 1.6% | 3.59% | 4.31% | 49.4% | 65.7% | 13.9% | 10.1% | 52.3% | 72.3% | 44.5%
15 | O=C1NC(=O)C(N2CCc3ccccc32)=C1c1ccc(Cl)cc1 | -0.47% | 1.35% | 2.67% | 1.33% | 1.75% | 3.76% | 3.61% | 8.28% | 3.43% | 5.72%
16 | CC(=O)Nc1cccc(C#Cc2cncnc2Nc2ccc(OCc3cccc(F)c3)c(Cl)c2)n1 | 9.1% | -2.43% | 3.75% | 2.75% | 1.53% | 0.44% | 0.58% | 1.13% | 5.16% | -1.46%
17 | CCCN1CCC=C(c2ccc(Nc3nc(Nc4ccccc4C(N)=O)c4cc[nH]c4n3)c(C)c2)C1 | 25.1% | 7.32% | 51.6% | 1.69% | -0.07% | 3.53% | 2.81% | 5.85% | 10.8% | 8.59%
